PubChem BioAssay
For part of these data: Potency and affinity values are given separately. Records with an inconclusive call do not appear. The source made the active and inactive calls. Unless noted, no rule for the calls is given here.

Assays:
[1] = tested on: XIP peptide (Xip251-270) binding; experiment: small-molecule binders of XIP peptide, primary screen, biochemical, small-molecule microarray, fluorescence 635/667 nm, 0.1 µg/mL protein (AID 1182); details: fluorescent protein binding, 635 nm, higher = more signal, called active from +8 up or from −8 down
XIP peptide (Xip251-270) = experiment: small-molecule binders of XIP peptide, primary screen, biochemical, small-molecule microarray, fluorescence 635/667 nm, 0.5 µg/mL protein (AID 1183); details: small-molecule microarray binding, fluorescence 635 nm; higher = more signal
[2] = Plasmodium falciparum growth inhibition, primary screen, strain 3D7, DAPI fluorescence, 100 nL (AID 1184);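 also: parasites grown inside human red blood cells in medium with human serum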; details: P. falciparum 3D7 growth, 3 d, higher = more signal
[3] = biological target: Homeobox protein Hox-A13 (Mus musculus) (UniProt Q62424); experiment: inhibitors of HoxA13-DNA binding, primary screen, biochemical, fluorescence polarization, labeled oligonucleotide (AID 1185); details: 15 min, higher = more signal, called active from +8 up or from −8 down
Chain of Homeobox protein Hox-A13 (Mus musculus) (Q62424 whole entry, looked up): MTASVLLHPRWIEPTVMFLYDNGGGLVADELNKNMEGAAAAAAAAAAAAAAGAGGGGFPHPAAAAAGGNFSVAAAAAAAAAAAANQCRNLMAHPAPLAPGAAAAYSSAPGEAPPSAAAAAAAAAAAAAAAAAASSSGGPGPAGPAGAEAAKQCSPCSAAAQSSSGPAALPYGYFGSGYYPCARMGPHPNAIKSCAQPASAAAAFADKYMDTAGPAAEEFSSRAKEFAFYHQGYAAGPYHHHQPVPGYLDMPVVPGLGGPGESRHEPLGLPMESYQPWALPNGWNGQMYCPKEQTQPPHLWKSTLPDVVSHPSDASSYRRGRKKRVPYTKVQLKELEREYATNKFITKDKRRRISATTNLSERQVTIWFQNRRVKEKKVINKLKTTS

[4] = inhibitors of hydroxyurea-induced Chk1 phosphorylation, primary screen, imaging, HeLa, phospho-Chk1 antibody, percent positive cells (AID 1186); details: hydroxyurea-induced phospho-Chk1 immunofluorescence imaging, higher = more signal
[5] = inhibitors of hydroxyurea-induced Chk1 phosphorylation, primary screen, imaging, HeLa, phospho-Chk1 nuclear intensity (AID 1187); details: hydroxyurea-induced phospho-Chk1 immunofluorescence imaging, higher = more signal
[6] = Cryptococcus neoformans growth inhibition, dose response, Alamar Blue, cherry-picks (AID 686998;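 active = falling signal with fitted half-maximal potency no higher than twice the top valid tested dose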); details: 24 h; series mostly up to 35 µM
[7] = inducers of Cryptococcus neoformans cell lysis, dose response, AK release luminescence, cherry-picks (AID 687000;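 active = fitted dose curve reaches 40% lysis signal rise at or below the highest valid concentration tested for that sample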;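 also: luminescent detection of adenylate kinase leaking from lysed yeast; 0% = median neutral control signal and 100% = double that signal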); details: C. neoformans lysis, adenylate kinase release luminescence, 4 h, 100% = twice the neutral-control signal; series mostly up to 15 µM
[8] = HepG2 cell cytotoxicity, dose response, cytotoxicity control, cherry-picks, set 2 (AID 687002;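 active = a dose-response fit showing signal loss, with half-maximal concentration no higher than twice the top tested dose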); details: HepG2 viability, ATP luminescence (CellTiter-Glo), 48 h; series mostly up to 26 µM
[9] = HeLa cell cytotoxicity, dose response, cytotoxicity control, ATP luminescence, cherry-pick samples (AID 687004;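 active = a fitted half-maximal concentration no higher than twice the top valid tested dose, with signal falling as cells die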;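 also: 0% = neutral control median and -100% = staurosporine 10 µM control median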); details: HeLa viability, ATP luminescence (CellTiter-Glo), 48 h; series mostly up to 26 µM
[10] = IGROV1 ovarian cancer cell cytotoxicity, dose response, PAX8 inhibitor project, plate reader, dry powder samples (AID 743043); details: series mostly up to 50 µM;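 also: more negative means fewer viable cells or more cytotoxicity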
[11] = IOSE-T80 ovarian epithelial cell cytotoxicity, dose response, cytotoxicity control for PAX8 inhibitor project, plate reader, dry powder samples (AID 743045); details: IOSE-T80 ovarian epithelial cells; series mostly up to 50 µM;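 also: 0% = neutral control median and -100% = positive control median; more negative values mean more cell killing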

SMILES | composite z-score [1] | composite z-score (XIP peptide (Xip251-270)) | z-score [2] | z-score [3] | z-score [4] | z-score [5] | outcome [6] | outcome [7] | outcome [8] | outcome [9] | outcome [10] | outcome [11]
CN(C)C(=O)[C@@]1(Cc2ccccc2N=[N+]=[N-])N=C(c2ccc(OCCCO)cc2)O[C@H]1c1ccccc1CN=[N+]=[N-] | 0.0857 (inactive) | 0.896 | -2.25 | -1.82 (inactive) | -0.554 (inactive) | -0.339 (inactive) |  |  |  |  |  | 
[N-]=[N+]=NCc1ccccc1[C@H]1OC(c2ccc(OCCCO)cc2)=N[C@@]1(Cc1ccccc1N=[N+]=[N-])C(=O)NCc1ccccc1 | 0.0116 (inactive) | 0.649 | -2.49 | -1.23 (inactive) | -0.0872 (inactive) | -0.747 (inactive) |  |  |  |  |  | 
C=CCC(OC(C)=O)[C@@H]1[C@@H](N(Cc2cc3ccccc3o2)C(=O)Cc2ccc(F)cc2)c2cc(OCCCO)ccc2N1C(=O)c1ccc(-c2ccccc2)cc1 (some centres not stated) | -0.618 (inactive) | -0.666 | -0.0101 | -1.04 (inactive) | 0.0934 (inactive) | 0.192 (inactive) |  |  |  |  |  | 
C[C@]1(C(=O)NCCN2CCOCC2)c2ccccc2C(=O)N(Cc2ccccc2)[C@H]1c1ccc(CO)cc1 | 0.946 (inactive) | 0.78 | -1.22 | -3.99 (inactive) | 0.0553 (inactive) | 0.0648 (inactive) |  |  |  |  |  | 
CO[C@H]1O[C@H](CO)[C@@H](OC(=O)Nc2ccccc2)[C@H](OC(=O)Nc2ccc3c(c2)OCO3)[C@@H]1OC(=O)Nc1ccc2c(c1)OCO2 | 2.23 (inactive) | 0.863 | -1.9 | -9.6 (active) | 0.149 (inactive) | 0.121 (inactive) |  |  |  |  |  | 
COc1ccc(NN2C(C(O)c3cc(OC)c(OC)c(OC)c3)C=CC3C(=O)N(C4CCCCC4)C(=O)C32)cc1 (configuration not stated) | -0.0682 (inactive) | 0.758 | -1.11 | -4.58 (inactive) | 0.071 (inactive) | -0.378 (inactive) |  |  |  |  |  | 
CCOC(=O)[C@H]1C/C=C/C[C@H](C(=O)OCC)C(=O)O[C@H]2[C@@H](OC)O[C@H](CO)[C@@H](OC(=O)Nc3ccc(Br)cc3)[C@@H]2OC1=O | 0.709 (inactive) | 0.867 | -1.85 | -0.239 (inactive) | -0.181 (inactive) | -0.26 (inactive) |  |  |  |  |  | 
C=CCNC(=O)[C@@H]1[C@H]2C(=O)O[C@H](c3ccccc3)[C@H](c3ccccc3)N2[C@H](c2ccc(OCCO)cc2)[C@@]12C(=O)N(C(=O)OCCOC)c1ccc(C#CC3(O)CCCCCC3)cc12 | 0.87 (inactive) | 0.675 | -2.33 | 2.65 (inactive) | -0.0211 (inactive) | 0.0364 (inactive) |  |  |  |  |  | 
[N-]=[N+]=NCc1ccccc1C[C@@]1(C(=O)N2CCOCC2)N=C(c2ccc(OCCCO)cc2)O[C@@H]1c1ccccc1N=[N+]=[N-] | 1.4 (inactive) | 0.711 | -1.98 | -0.217 (inactive) | -0.269 (inactive) | 0.0427 (inactive) |  |  |  |  |  | 
O=C1C2C=CC(C(O)C(c3ccccc3)c3ccccc3)N(Nc3ccc([N+](=O)[O-])cc3)C2C(=O)N1c1ccccc1 (configuration not stated) | -0.0268 (inactive) | 0.747 | 0.535 | -1.88 (inactive) | 0.349 (inactive) | 0.0443 (inactive) |  |  |  |  |  | 
COc1ccc([Si](C)(C)[C@H]2[C@H](CC(=O)N3Cc4ccccc4C[C@H]3CO)O[C@@]3(C(=O)N(Cc4cccc(N5CCOC5=O)c4)c4ccccc43)[C@@H]2C)cc1 | 0.873 (inactive) | 0.625 | -1.55 | -3.02 (inactive) | -0.958 (inactive) | -0.191 (inactive) |  |  |  |  |  | 
O=C1C[C@@](C(=O)NC2CC2)(c2ccc([N+](=O)[O-])cc2)[C@@H](c2ccc(CO)cc2I)N1CC12CC3CC(CC(C3)C1)C2 | 0.479 (inactive) | 0.687 | -1.29 | -3.64 (inactive) | -0.174 (inactive) | -0.372 (inactive) |  |  |  |  |  | 
NC(=O)NCC#Cc1ccc2c(c1)[C@]1(C(=O)N2)[C@H](C(N)=O)[C@H]2C(=O)O[C@H](c3ccccc3)[C@H](c3ccccc3)N2[C@@H]1c1ccccc1OCCO | 0.212 (inactive) | 0.473 | 0.257 | -4.44 (inactive) | 0.113 (inactive) | 0.158 (inactive) | inactive | inactive | inactive | inactive |  | 
COCCCNC(=O)[C@@]1(c2ccc([N+](=O)[O-])cc2)CC(=O)N(C2CCCCC2)[C@@H]1c1ccc(CO)cc1 | 0.516 (inactive) | -0.0219 | -0.214 | -2.99 (inactive) | 0.029 (inactive) | -0.269 (inactive) |  |  |  |  |  | 
C=CC[C@@]1(C(=O)NCC(O)CO)N=C(c2ccc(OCCCO)cc2)O[C@@H]1c1ccccc1CN=[N+]=[N-] (some centres not stated) | 0.336 (inactive) | -0.105 | -2.34 | -2.67 (inactive) | -0.691 (inactive) | -0.873 (inactive) |  |  |  |  |  | 
CCCNC(=O)[C@@]1(Sc2ccc(C)cc2)CC(=O)N(Cc2ccccc2Cl)[C@@H]1c1ccc(CO)cc1 | 0.266 (inactive) | -0.271 | -1.79 | -1.4 (inactive) | -0.423 (inactive) | -0.365 (inactive) |  |  |  |  |  | 
O=C(CS)NCCCCCNC(=O)[C@H]1C[C@H]2C(=O)N[C@@H](Cc3ccccc3)C(=O)N2[C@H]1c1ccc(O)cc1 | 0.818 (inactive) | -0.072 | -0.0713 | -2.65 (inactive) | -0.319 (inactive) | 0.637 (inactive) |  |  |  |  |  | 
COc1cc(CO)cc(I)c1O[C@H]1C=C(C(=O)NCCO)C[C@@H](N(CC2CCCCC2)C(=O)c2cc3ccccc3oc2=O)[C@@H]1O | 0.193 (inactive) | 0.24 | 1.04 | -6.1 (inactive) | 0.113 (inactive) | 0.194 (inactive) |  | inactive | inactive | inactive |  | 
CCCCO[C@H]1C[C@H]2C(Br)=C[C@@]1(CO)C(=O)[C@]21CO1 | -0.631 (inactive) | -0.329 | 0.0951 | -0.0157 (inactive) | -0.407 (inactive) | -0.291 (inactive) |  |  |  |  |  | 
COc1ccc([Si](C)(C)[C@H]2[C@H](CCO)O[C@@]3(C(=O)N(Cc4ccc(N5CCCCC5=O)cc4)c4ccccc43)[C@@H]2C)cc1 | 0.125 (inactive) | 0.81 | -1.39 | -4.54 (inactive) | -0.688 (inactive) | -0.167 (inactive) |  |  |  |  |  | 
Cc1ccc([C@@H]2CC=C(C(=O)O)[C@H](c3ccccc3)N2S(=O)(=O)c2ccc(C)cc2)cc1 | 1.71 (inactive) | 0.909 | -0.745 | -7.09 (inactive) | -0.489 (inactive) | -0.824 (inactive) |  |  |  |  |  | 
O=C(N1CCCCC1)[C@@]1(CCS(=O)(=O)c2ccccc2)N=C(c2ccc(OCCCO)cc2)O[C@H]1c1ccccc1 | -0.43 (inactive) | 0.23 | -2.24 | -3.65 (inactive) | -0.61 (inactive) | -0.262 (inactive) |  |  |  |  | inactive | inactive
CC(C)N1CC=CC23O[C@@H]4/C=C\CCCOC(=O)C4[C@H]2C(=O)N(CCCCCO)[C@@H]3C1=O (some centres not stated) | -0.301 (inactive) | -1.95 | -0.426 | -4.61 (inactive) | -0.261 (inactive) | -0.128 (inactive) |  |  |  |  |  | 
